Compound activity: PubChem, several laboratories
KCC2 mod = KCC2 (human) Cl- transport modulation | Q9H2X9 | KCC2 cells, thallium flux FluoZin-2 fluorescence | B-score of Tl+ flux slope (higher = more flux/activation; lower = inhibition) at 10 µM | actives 2.2% (n = 190,000);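 active means thallium flux slope and its plate-corrected score both differing from the plate sample mean at a set confidence after two filtering rounds, in either direction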;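 further: slope of fluorescence scaled to starting intensity during 10 to 20 s after thallium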
Calb FLC = C. albicans growth modulation with fluconazole. C. albicans CaCi-2 (fluconazole-resistant clinical isolate) + fluconazole, Alamar Blue growth, 48 h. growth inhibition, % (test concentration not listed). actives 0.57% (n = 300,000). AID 1979;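 active means growth inhibition above about 58% in most replicates, limit read from the data, passing the limit was not always enough; inconclusive means exactly half the replicates above a set limit; inactive means most replicates below a set limit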;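 further: all wells also contain fluconazole at 8 µg/ml as a sub-toxic cotreatment; 0% = median of DMSO wells and 100% = median of geldanamycin control wells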
PHOSPHO1 inh = PHOSPHO1 (human) inhibition | actives 1.1% (n = 290,000) | inhibition, % at 13.3 µM | recombinant PHOSPHO1, absorbance phosphatase assay | AID 1565 | Q8TCT1; in the data active means inhibition above about 60%
Cardio protect = protects H9c2 cardiomyocytes from peroxide injury | H2O2 injury protection, ATPLite, 2 h | protection from H2O2 cell death, % at 20 µM | actives 0.63% (n = 360,000);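 active means compounds giving at least 50% protection of heart cells from peroxide-induced death in the single-dose screen, raw or plate-pattern-corrected value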;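 further: 0% = DMSO wells with peroxide and 100% = DMSO wells without peroxide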
Efflux pump mplx = blocks antifungal efflux pumps in multiplex yeast assay | S. cerevisiae Candida pump triplex, Nile Red efflux | inhibition, % at 10 µM | actives 0.44% (n = 330,000) | AID 485275;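 active means plate passing quality check with inhibition over a set limit, or well fluorescence over plate mean plus 4 SD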;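 further: Nile Red retained in pooled yeast measured as flow cytometry median fluorescence; 0% = buffer negative control and 100% = Enniatin B positive control; higher means more Nile Red kept so more efflux inhibition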
Cmpd fluor yeast = flagged as fluorescent in efflux inhibitor counter-screen; shares compounds with Efflux pump mplx; S. cerevisiae AD/pABC3, compound fluorescence, flow cytometry; fluorescence ratio to DMSO, % at 10 µM; actives 4% (n = 1,700); AID 588517;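 active means fluorescence ratio to DMSO above its plate's cutoff, the plate mean ratio plus 5 SD, cut at about 210% in these data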;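 further: unstained yeast with no Nile Red so the signal is compound autofluorescence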
CaMdr1 efflux inh = Candida Mdr1 efflux pump inhibition; inhibition, % at 10 µM; S. cerevisiae AD/CaMDR1, Nile Red efflux, flow cytometry; actives 1% (n = 1,700); AID 588518; shares compounds with Efflux pump mplx; in the data active means inhibition above about 26%;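 further: 0% = DMSO vehicle and 100% = reference inhibitor; higher means more Nile Red retained so more efflux inhibition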
CaCdr2 efflux inh = Candida Cdr2 efflux pump inhibition | shares compounds with Efflux pump mplx | S. cerevisiae AD/CaCDR2, Nile Red retention, flow cytometry | Nile Red retention ratio vs DMSO, % at 10 µM | actives 4% (n = 1,700); in the data active means Nile Red retention ratio vs DMSO above about 190%;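 further: higher ratio means more blocking of Cdr2 efflux of the dye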
CaCdr1 efflux inh = blocks the Candida albicans Cdr1 efflux pump in yeast; shares compounds with Efflux pump mplx; S. cerevisiae AD/CaCDR1, Nile Red efflux, flow cytometry; inhibition, % at 10 µM; actives 1% (n = 1,700); AID 588522;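 active means inhibition above the screen-wide mean plus twice its standard deviation, cut at about 32% in these data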
* = called active by the depositor; i = inactive; ? = inconclusive; · = no result given. An excerpt weighted towards active compounds, which were near 3.3% of everything screened.

SMILES | KCC2 mod | Calb FLC | PHOSPHO1 inh | Cardio protect | Efflux pump mplx | Cmpd fluor yeast | CaMdr1 efflux inh | CaCdr2 efflux inh | CaCdr1 efflux inh
CCOc1ccc(NC(=O)COc2nsnc2N2CCCCC2)cc1 | 0.42 | -7 | 1 | -7 | 0 | · | · | · | ·
CCOC(=O)c1c(C)c(C)n2c1NC(=O)C2 | · | · | · | -1 | · | · | · | · | ·
Cc1ccc(C)c(NNC(=O)C(=O)NNc2cc(C)ccc2C)c1 | 0.27 | -24 | 44 | -7 | 0 | · | · | · | ·
C=CCn1c(=O)[nH]c2nc3cc(N=CN(C)C)c(C)cc3nc2c1=O | i | 0 | 42 | 13 | 1.7* | 147 | 0 | 87 | 0
O=C(N/N=C/c1cccc(F)c1)c1c(O)c2c([nH]c1=O)CCCC2 | 0.021 | 2 | 4 | -17 | 8.9* | 84 | 0 | 100 | 0
Cc1cc2ccccc2n1CCNC(=O)c1ccc(Br)o1 | 0.083 | 4 | 0 | 9 | 1.3* | 100 | 0 | 94 | 0
Cc1cc(O)c(N)c(C)c1Cl | -0.018 | 2 | 2 | -18 | 0.8* | 110 | 0 | 92 | 0
CC(=O)Nc1cc(-c2ccc(C(=O)N3CCOCC3)cc2)cn2c(-c3cccc(C(F)(F)F)c3)cnc12 | · | · | · | 17 | · | · | · | · | ·
Cc1cc(=O)nc2c3ccccc3n(CC(=O)NCCC3=CCCCC3)n12 | · | -4 | 32 | -2 | 0 | · | · | · | ·
CCOC(=O)N1CCN(C(=S)NC(=O)c2ccc(F)c(F)c2)CC1 | · | -22 | 9 | -2 | 1.6* | 95 | 0 | 104 | 0
O=C(COC(=O)/C=C/c1cccc(C(F)(F)F)c1)Nc1ccc(Cl)cn1 | · | · | · | -3 | 0.6* | 102 | 0 | 92 | 0
NC(=S)N/N=C/c1ccc2ccccc2c1 | 0.27 | -27 | -17 | -5 | 8.2* | 112 | 0 | 108 | 0
COC(=O)c1cc(OC)c(OC)cc1NC(=O)c1cc(-c2ccccc2)nc2ccccc12 | · | 3 | -7 | -2 | 0 | 100 | 0 | 102 | 0
O=C(COC(=O)c1cc(Cl)cc(Cl)c1)NCCN1C(=O)CSC1=O | 0.025 | -5 | 10 | 6 | 0 | 105 | 0 | 100 | 0
COc1ccc(C(=O)/C=C/c2ccc(O)cc2)c(O)c1C/C=C(\C)CCC=C(C)C | · | · | · | -9 | 1.3* | 109 | 0 | 116 | 0
Cc1cccc(CS(=O)(=O)Cc2ccc(C(=O)NCc3ccco3)o2)c1 | · | -5 | 9 | 0 | 13* | 109 | 0 | 101 | 0
CC1C=CC=CC=CC=CC=CC=CC=CC(OC2OC(C)C(O)C(N)C2O)CC2OC(O)(CC(O)CC(O)C(O)CCC(O)CC(O)CC(=O)OC(C)C(C)C1O)CC(O)C2C(=O)O (centres undefined) | · | · | · | 4 | · | · | · | · | ·
COc1ccc(CNC(=O)c2cccs2)cc1 | · | -15 | -11 | -1 | 0 | · | · | · | ·
CC(Oc1ccc(Br)cc1)C(=O)NNC(=O)CCN1CCN(c2ccccc2)CC1 (centres undefined) | · | 7 | · | -3 | 0 | · | · | · | ·
CC(C)C(C(=O)O)N1C(=O)/C(=C/C=C/c2ccco2)SC1=S (centres undefined) | -0.35 | 7 | -3 | 0 | 1.2* | 135 | 0 | 161 | 0
CCN(CC(=O)Nc1ccc(NC(C)=O)cc1)CC(=O)Nc1ccccc1C(=O)c1ccccc1 | -0.92 | 17 | 20 | 14 | 0.7* | 114 | 0 | 112 | 0
Cc1ccccc1-n1c(SC(C)C(=O)NCC2CCCO2)nnc1-c1ccncc1 (centres undefined) | · | · | · | -1 | · | · | · | · | ·
Cn1c(Cc2ccccc2)nnc1SCC(=O)Nc1ccc(N2CCOCC2)cc1 | · | -4 | 3 | -1 | 1.3* | 106 | 0 | 112 | 0
CCOC(=O)C1(CC)CC(CSc2nc3ccccc3[nH]2)OC1=O (centres undefined) | -0.17 | 5 | -8 | -3 | 0 | · | · | · | ·
Cc1cccc(C)c1NC(=O)c1csc([C@@H]2O[C@H](CO)[C@H](O)[C@H](O)[C@H]2O)n1 | · | · | · | 5 | · | · | · | · | ·
SMILES | KCC2 mod | Calb FLC | PHOSPHO1 inh | Cardio protect | Efflux pump mplx | Cmpd fluor yeast | CaMdr1 efflux inh | CaCdr2 efflux inh | CaCdr1 efflux inh
O=C1/C(=C/c2ccccn2)SC(=S)N1Nc1ncc(C(F)(F)F)cc1Cl | · | · | · | 4 | · | 100 | 0 | 92 | 0
CCOC(=O)CN(C(=O)COc1nc(-c2ccccc2)cc(C)c1C#N)c1ccccc1C | -0.63 | 0 | -1 | 8 | 0 | · | · | · | ·
Cc1c(/C=N/O)c2ccccn2c1C(=O)c1ccc(F)cc1 | · | 3 | 20 | -6 | 1.7* | 96 | 0 | 96 | 0
COc1ccc(CNC(=O)C(=O)NCC2OCCN2S(=O)(=O)c2ccc(C)cc2)cc1 (centres undefined) | · | 3 | 13 | 1 | 0 | 95 | 0 | 106 | 0
CCOC(=O)N1CCC(N2CCN(S(=O)(=O)c3ccc([N+](=O)[O-])cc3)CC2)CC1 | 1.1 | 3 | -1 | -6 | 0 | · | · | · | ·
CC1Cc2cc(S(=O)(=O)NCCC(=O)N(C)Cc3ccccc3)ccc2N1C(=O)C1CC1 (centres undefined) | · | -3 | 22 | 3 | 0 | · | · | · | ·
O=C(O)CC(NCc1ccco1)C(=O)OCC1CCCO1 (centres undefined) | · | 6 | 6 | 3 | 0.7* | 104 | 0 | 94 | 0
COc1ccc(/C=C(\C#N)C(=O)Nc2cc(S(=O)(=O)N3CCCCC3)ccc2N2CCCCC2)cc1 | 2.6 | -1 | -2 | -2 | 0.5* | 126 | 0 | 114 | 0
COC(=O)CCN1CCN(S(=O)(=O)c2ccc3c(c2)OCCO3)CC1 | · | · | · | 1 | 0 | · | · | · | ·
Fc1ccc(-c2csc3ncnc(N4CCN(Cc5ccccc5)CC4)c23)cc1 | · | 1 | 48 | -12 | 0 | · | · | · | ·
COc1cc(CNC(C)(C)CO)cc(Br)c1OCc1ccc(Cl)cc1 | 0.56 | -19 | 3 | 5 | 6.4* | 104 | 0 | 108 | 0
CC(C)Oc1ccc(S(=O)(=O)N2CCOCC2)cc1NC(=O)CN1C(=O)NC2(CCCC2)C1=O | · | 6 | -10 | 6 | 0 | · | · | · | ·
